Screening data deposited in PubChem BioAssay by National Center for Advancing Translational Sciences (NCATS).
Rows were chosen to be rich in hits. Some 10% of all compounds tested hit in one or more screens of this group.
PNC assembly inh: High Content Assay for Compounds that inhibit the Assembly of the Perinucleolar Compartment; PC3M PTB-GFP, PNC prevalence imaging, 16 h; active compounds read low; activity change (PNC), negative = inhibition, % at 10 µM; actives 3.1% (n = 140,000); AID 2417, 2010;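 active = readout at or below -70, meaning at least 70% loss of cells showing the perinucleolar compartment, a nuclear body marking cancer cells; inconclusive = readout between -30 and a set limit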
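Compounds are pinned in duplicate onto adhered PC3M cells stably expressing GFP-tagged PTB and incubated 16 h at 37 C. Cells are then fixed, nuclei stained with Hoechst, and PNC-positive cells counted.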
GLA spleen mod: qHTS Assay for Inhibitors and Activators of Human alpha-Galactosidase From Spleen Homogenate; Alpha-galactosidase A (Homo sapiens), P06280; human spleen homogenate, 4MU-alpha-Gal fluorescence, 40 min; Potency, µM (highest dose often 80 µM), hits mostly inhibitors; actives 0.008% (n = 240,000); AID 2107, 2009
Target sequence (P06280 32-429 limits assumed): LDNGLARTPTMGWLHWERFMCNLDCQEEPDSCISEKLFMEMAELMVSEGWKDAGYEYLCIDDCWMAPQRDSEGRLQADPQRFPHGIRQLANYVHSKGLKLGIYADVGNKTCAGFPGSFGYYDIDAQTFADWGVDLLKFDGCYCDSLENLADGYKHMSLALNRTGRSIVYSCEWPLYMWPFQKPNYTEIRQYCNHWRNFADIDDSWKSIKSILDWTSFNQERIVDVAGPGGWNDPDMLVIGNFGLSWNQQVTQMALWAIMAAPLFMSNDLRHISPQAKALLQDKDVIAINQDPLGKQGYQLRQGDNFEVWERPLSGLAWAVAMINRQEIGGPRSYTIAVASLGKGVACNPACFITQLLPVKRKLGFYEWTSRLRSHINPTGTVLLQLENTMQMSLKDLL
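Fluorogenic readout (Ex 365/Em 440 nm) of 4-methylumbelliferone released from 1 mM 4-MU-alpha-galactoside by spleen homogenate, 40 min at 37C, pH 5.0. Data normalized to no-enzyme and enzyme controls; Hill-equation AC50 from compound titrations.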
ALDH1A1 inh: qHTS Assay for Inhibitors of Aldehyde Dehydrogenase 1 (ALDH1A1). Purified ALDH1A1, NADH fluorescence, propionaldehyde substrate. actives 7.3% (n = 220,000). Aldehyde dehydrogenase 1A1 (Homo sapiens), P00352. Potency, µM (doses to about 75.3 µM), most hits filed as inhibitors; active = well fitted inhibition curve with a large enough effect, not every such curve was filed as active; inconclusive = small, poorly fitted or top-dose-only effect, or another doubt; inactive = no such curve, though single readings can be large or run the other way
HPGD inh: qHTS Assay for Inhibitors of HPGD (15-Hydroxyprostaglandin Dehydrogenase). purified HPGD, NADH fluorescence kinetic, PGE2 substrate. Potency, µM, hits mostly inhibitors. actives 4.3% (n = 150,000). AID 894, 2007; active = well fitted inhibition curve with a large enough effect, not every such curve was filed as active; inconclusive = small, poorly fitted or top-dose-only effect, or another doubt; inactive = no such curve, though single readings can be large or run the other way
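20 nM HPGD preincubated 15 min at room temperature with compound in 50 mM Tris-HCl pH 8, 0.01% Tween 20. Started with 1 mM NAD+ and 30 uM prostaglandin E2; NADH fluorescence (360/450 nm) read 5 times over 30-s intervals, last minus first.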
GLA inh pH 4.5: qHTS Assay for Inhibitors of Human alpha-Galactosidase at pH 4.5. purified enzyme, 4-MU-alpha-Gal fluorescence, pH 4.5. activity change, negative = inhibition, % at 105 µM. 230,000 tested, under 10 active. AID 1467, 2008. Alpha-galactosidase A (Homo sapiens), P06280
ALOX12 inhib: qHTS Assay for Inhibitors of 12-hLO (12-human lipoxygenase); Polyunsaturated fatty acid lipoxygenase ALOX12 (Homo sapiens), P18054; purified 12-hLO, xylenol orange hydroperoxide absorbance; Potency, µM (titrated, usually from 57.1 µM), hits mostly inhibitors; actives 0.12% (n = 150,000); AID 1452, 2008; also: nearly all actives have a fitted effect of over 55% in size
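Lipoxygenase turnover measured by absorbance at 573 and 405 nm after Fe-XO development. Human 12hLO 150 nM, arachidonate 40 uM, pH 7.0 Hepes buffer with detergent; 15 min compound preincubation, 30 min reaction.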
Hits are given with their value; - = inactive; ? = inconclusive; . = no result shown; [ ] = remark or other dose. Unless noted, calls follow the shape of the dose curve; as a rule, active = well fitted curve in the direction sought with a large enough effect; inconclusive = small, poorly fitted or top-dose-only effect, or another doubt; inactive = no such curve, though single readings can be large; an effect the other way counts as inactive or inconclusive.

SMILES	PNC assembly inh	GLA spleen mod	ALDH1A1 inh	HPGD inh	GLA inh pH 4.5	ALOX12 inhib
CCOC(=O)c1c(NC(=O)C2CCCO2)sc2c1CCC2 (centres undefined)	?	-	22µM	-	-	-
Nc1ccc(S(=O)(=O)c2ccc(NC(=O)c3cccnc3)cc2)cc1	.	.	-[13.5 µM]	-	.	-[11.4 µM]
Cc1cccc(-n2c(=S)[nH]c3sc4c(c3c2=O)CCc2ccccc2-4)c1	.	-	3.2µM	.	-	.
CS(=O)(=O)N(Cc1ccc(C(=O)NN=C2CCCC2)cc1)c1ccccc1	-	-	1.3µM	-	-	-
CC1(C)CC(=NOC(=O)c2ccccc2)CC(C)(C)N1O	-	-	-	-	-	-
CC(=O)c1sc(Nc2ccccn2)nc1C	?	-	20µM	-	-	-
O=S(=O)(/N=C(/Nc1ccc(Cl)cc1Cl)c1ccccc1)c1cccs1	.	-	?	.	-	.
Cc1cc(C=C2C(=O)c3ccccc3C2=O)c(C)n1-c1ccc(C(=O)O)cc1	.	-	5.6µM	.	-	.
CN(C)S(=O)(=O)Nc1ccc(Oc2ccccc2)cc1	-	-	-	13µM	-	-
COc1ccc(N(CC(=O)NCCc2ccc(Cl)cc2)S(=O)(=O)c2c(C)[nH]c(=O)[nH]c2=O)cc1	.	-	-	.	-	.
COc1ccccc1OS(=O)(=O)c1ccc(NC(C)=O)cc1	.	-	?	.	.	.
Cc1noc(C)c1C(=O)N1CCC2(CCCN(C(c3ccccc3)c3ccccc3)C2)CC1	.	-	-	-	.	-
CCCCC(NC(=O)c1ccccc1)C(=O)OCC(=O)N1c2ccccc2Sc2ccccc21 (centres undefined)	-	-	40µM	-	-	-
OCCO	.	-	-	-	.	-
COc1ccc(N(C)S(=O)(=O)c2cccc(C(=O)N(C)Cc3ccc(C)o3)c2)cc1	.	-	10µM	.	-	.
CCOC(=O)c1sc(=S)n(-c2ccccc2OC)c1N	-	-	3.2µM	?	-	-
COc1ccc(C(=O)/C=C/c2ccccc2)cc1	.	-	17.8µM	-	-	-
FC(F)(F)c1cnc(NNC(=S)Nc2ccc(Cl)cc2)c(Cl)c1	?	-	5µM	-	-	-
CC(C)N(C(=O)COC(=O)[C@H](C)NC(N)=O)c1ccccc1	.	-	-	.	-	.
COc1cc(S(=O)(=O)N2CCCCC2)ccc1NC(=O)c1ccccc1Cl	-100	-	2µM	-	-	-
CCNc1ncc2ncc(=O)n(C[C@H]3CCCO3)c2n1	.	?	?	?	.	-
CC(=O)c1c(C)[nH]c(C(=O)OCC(=O)Nc2cccc(S(=O)(=O)N3CCCC3)c2)c1C	-	-	-	-	-	-
CCOC(=O)N1CCN(C(=O)c2cnn3c(C)c(Cc4ccc(C)cc4)c(C)nc23)CC1	-	-	25µM	.	-	-
Cc1nc2ccccc2n1CSc1ccccc1	?	-	?	-	-	-
Cc1ccc(NC(=O)CN(C)C(=O)c2nn(C)c(=O)c3ccccc23)cc1	.	-	-	.	-	.
SMILES	PNC assembly inh	GLA spleen mod	ALDH1A1 inh	HPGD inh	GLA inh pH 4.5	ALOX12 inhib
COc1ccc(CNc2nc(-c3ccc4c(c3)OCO4)nc3ccccc23)c(OC)c1	.	-	-	.	.	.
COc1cc([N+](=O)[O-])cc(/C=N/NC(=O)C(C)Nc2ccccc2C)c1O (centres undefined)	-	-	-	-	-	-
O=c1c(-c2ccccc2)nc2cnc(N3CCOCC3)nc2n1Cc1cccs1	.	-	?	.	.	.
CCCN(CCC)C(=O)Nc1cc(Cl)ccc1OC	.	-	.	.	-	.
Cc1cc(C)c2c(CC(=O)NN(C)C)coc2c1	.	-	-	.	-	.
Cc1cc(C)nc(SCNC(=O)c2ccc(Cl)cc2)n1	-	-	-	28µM	-	-
CC(Oc1ccc(Cl)cc1Cl)C(=O)Nn1cnnc1 (centres undefined)	-119	-	-	-	-	-
